According to publication PMC4336329 (PLoS ONE, 2015):
The campaign covered roughly 310,000 compounds. About 14,000 (4.5%) showed an effect of 50% or more. The effect is printed as a negative number. The sample as a whole holds a higher share of strong results than the screen did.

Target: human ether-à-go-go-related gene (hERG) potassium channel (human, UniProt Q12809)
Experiment: primary screen, population patch clamp on CHO cells stably expressing hERG; higher = less effect of the substance
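Also: peak tail current of the secondary pulse compared with the same well before compound.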

Sequence of human ether-à-go-go-related gene (hERG) potassium channel (Q12809 whole entry, looked up): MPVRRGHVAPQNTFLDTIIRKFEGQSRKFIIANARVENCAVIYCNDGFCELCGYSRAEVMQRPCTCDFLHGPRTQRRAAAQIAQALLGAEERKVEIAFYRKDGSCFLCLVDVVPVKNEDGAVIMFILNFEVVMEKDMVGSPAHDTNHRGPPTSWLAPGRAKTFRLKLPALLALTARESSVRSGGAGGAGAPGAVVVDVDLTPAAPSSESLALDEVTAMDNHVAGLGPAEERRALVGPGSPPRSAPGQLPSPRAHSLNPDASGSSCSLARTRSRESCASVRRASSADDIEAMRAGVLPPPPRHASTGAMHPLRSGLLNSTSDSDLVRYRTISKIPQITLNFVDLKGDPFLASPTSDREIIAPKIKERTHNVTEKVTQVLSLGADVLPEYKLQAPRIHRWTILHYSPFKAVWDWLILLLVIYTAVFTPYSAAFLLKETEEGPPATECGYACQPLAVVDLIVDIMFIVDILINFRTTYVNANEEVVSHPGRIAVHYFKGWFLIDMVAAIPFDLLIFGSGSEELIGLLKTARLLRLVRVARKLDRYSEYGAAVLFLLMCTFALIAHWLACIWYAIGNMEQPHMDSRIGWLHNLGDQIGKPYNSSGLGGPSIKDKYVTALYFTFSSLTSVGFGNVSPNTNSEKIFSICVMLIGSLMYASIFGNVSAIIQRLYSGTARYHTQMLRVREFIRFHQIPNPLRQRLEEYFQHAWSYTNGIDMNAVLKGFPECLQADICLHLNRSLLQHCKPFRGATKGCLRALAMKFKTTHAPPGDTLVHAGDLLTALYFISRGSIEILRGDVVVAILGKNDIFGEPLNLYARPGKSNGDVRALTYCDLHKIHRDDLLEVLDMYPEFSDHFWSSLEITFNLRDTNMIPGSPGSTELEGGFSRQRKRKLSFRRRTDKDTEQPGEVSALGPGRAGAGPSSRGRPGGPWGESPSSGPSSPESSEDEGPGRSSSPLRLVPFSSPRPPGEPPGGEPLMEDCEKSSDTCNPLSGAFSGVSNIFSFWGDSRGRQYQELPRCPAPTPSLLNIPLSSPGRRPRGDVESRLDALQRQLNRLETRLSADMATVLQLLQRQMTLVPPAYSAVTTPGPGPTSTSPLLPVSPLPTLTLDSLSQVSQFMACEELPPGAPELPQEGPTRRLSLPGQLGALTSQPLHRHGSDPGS

Compound	hERG current change (%, negative = inhibition) at 10uM
O=C(Nc1ccc(N2CCCCC2)cc1)c1cccnc1	4.6%
C=CCNC(=O)/C(=C/c1cn(-c2ccccc2)nc1-c1cccc([N+](=O)[O-])c1)NC(=O)c1ccccc1	-3.58%
Cc1cc(NC(=O)c2cccc(S(=O)(=O)N3c4ccccc4CC3C)c2)no1 (centres unmarked)	-7.3%
CCOc1ccc(NC(=O)CCC(=O)Nc2cc(OC)c(NC(=O)c3ccco3)cc2OC)cc1	10.4%
CCc1ccccc1NC(=S)N(CCCN1CCN(C)CC1)Cc1cccs1	-46%
COc1cccc(N2CC(C(=O)Nc3nnc(SCC(=O)N4CCOCC4)s3)CC2=O)c1 (centres unmarked)	18.1%
COc1ccc(CN(C)CC(=O)Nc2ccc(N3CCOCC3)cc2)cc1OC	-7.84%
CC(=O)N1CCN(S(=O)(=O)c2cccc(C(=O)Nc3nccs3)c2)CC1	3.42%
COc1ccc(CCN(Cc2cccs2)S(=O)(=O)c2ccc(-n3cnnn3)cc2)cc1OC	-52.5%
CCCCCc1cc(=O)oc2c(C(CCN3CCCC(C)C3)c3ccc(OC)cc3)c(OC)cc(OC)c12 (centres unmarked)	-27.8%
CN(C)CCN(C(=O)c1ccc(Br)s1)c1nc2cc3c(cc2s1)OCCO3.Cl	-4.91%
O=C(Nc1cc(S(=O)(=O)N2CCOCC2)ccc1-n1cncn1)c1ccc(Cl)cc1	-50.4%
CCCCNC(=O)C1(O)c2cc(Br)ccc2NC(=O)N1c1cccc(OC)c1 (centres unmarked)	7.42%
CCN(CC)S(=O)(=O)c1ccc(-c2nnc(SCc3nnc(-c4ccc(C)cc4)o3)o2)cc1	8.8%
Cc1c(Nc2nc3ccccc3nc2NS(=O)(=O)c2cccs2)c(=O)n(-c2ccccc2)n1C	1.13%
CC12CCC(C(=O)NCCc3ccccc3)(OC1=O)C2(C)C (centres unmarked)	9.83%
COc1ccc(N(C(=O)c2snc(C(N)=O)c2N)C(C(=O)NC2CCCC2)c2ccc(OC)c(OC)c2)cc1 (centres unmarked)	10.9%
Cn1c(CCC(=O)Nc2ccc(F)cc2)nc2cc(S(=O)(=O)N3CCOCC3)ccc21	-17.7%
COc1ccc(CCNCc2ccccc2)cc1.O=C(O)C(=O)O	-23.9%
O=[N+]([O-])/C(C(Cl)=C(Cl)Cl)=C(/NC1CC1)Sc1ccccc1	7.59%
CC(C)CCN(C(=O)C1CSC2(C)CCC(=O)N12)c1c(N)n(Cc2ccccc2)c(=O)[nH]c1=O (centres unmarked)	6.21%
O=[N+]([O-])c1ccc(NC(=S)N2CCN(c3ccccc3)CC2)cc1	-11.4%

Compound	hERG current change (%, negative = inhibition) at 10uM
O=c1ccn(Cc2ccc(F)cc2)c2ccnc(C(F)(F)F)c12	-25.9%
O=C(NCCCn1ccnc1)/C(=C\c1cccs1)NC(=O)c1ccccc1	-69%
CSc1ccc(CN2CCN(C(=O)COc3cccc(C)c3)CC2)cc1	-50.3%
CCC(C)C1Nc2ccc(C(=O)NCCc3ccc(OC)c(OC)c3)cc2NC1=O (centres unmarked)	20.4%
COc1ccc(N(CC(=O)NCc2ccccc2)S(=O)(=O)c2c(C)n[nH]c2C)cc1	-35.6%
COc1ccc(-c2csc(NC(=O)CSc3nc(C)nc4sc(C(=O)O)c(C)c34)n2)cc1	11.9%
COc1ccc(CNc2nc3ccccc3n2C)c(OC)c1	-25%
Cc1cccc(N2CC(C(=O)Nc3nnc(SCCN4CCOCC4)s3)CC2=O)c1 (centres unmarked)	0.559%
O=S(=O)(c1ccccc1)c1nc(-c2ccco2)oc1NCCCn1ccnc1	-65.6%
Cc1nc2ccccc2n1CCc1nc2c3ccccc3nc(SCC(=O)NCc3ccco3)n2n1	-60%
CCN1CCCC1CNCC(=O)Nc1ccc(OC(F)(F)F)cc1.O=C(O)C(=O)O (centres unmarked)	-70.7%
COc1cc(OC)cc(C(=O)N(Cc2cc3cc(C)ccc3[nH]c2=O)C(C)C)c1	-7.49%
COC(=O)COc1ccc(-c2nccc(-c3ccccn3)n2)cc1	13.3%
COc1ccccc1NC(=O)CCC(=O)O	23.4%
O=C(Nc1ccc2ccccc2c1)N1CCCN(CCOc2ccccc2)CC1	-66%
Cc1cc(C)c(CN2CCC(n3nccc3NC(=O)C3CCOC3)CC2)cc1C (centres unmarked)	-19%
c1ccc(Nc2ncnc3sc4c(c23)CCC4)cc1	0.132%
Cc1ccc(C(=O)N2CCN(c3ncccn3)CC2)c(C)c1	12.1%
Cc1cccc(OCC(=O)N2CCN(C(=O)c3cccs3)CC2)c1	-7.23%
C=CCOc1ccc(Br)cc1CNCCO.Cl	0.469%
CN(CCC#N)C(=O)COC(=O)[C@H](Cc1ccccc1)N1C(=O)c2ccccc2C1=O	-2.25%
Cn1c(=O)c2c(nc(SCCN3CCCCC3)n2C)n(C)c1=O	3.49%
